This note sets out measurements from PubChem BioAssay (Tox21).

Molecules are shown by their SMILES. Values joined by “and” are separate entries in the source; they are usually repeats but may differ in a detail not shown here. Equal values may be shown once. Where a structure was tested more than once in an assay, its records may differ in their call. Active and inactive are the calls of the source. Unless noted, calls come from the whole dose curve; as a rule, active = well fitted curve in the direction sought with a large enough effect in the repeat runs; inconclusive = weak or mixed curves; inactive = no such curve, though single readings can be large; an effect the other way counts as inactive or inconclusive.

Experiment [1] can be described thus: qHTS assay to identify small molecule antagonists of the thyroid receptor (TR) signaling pathway - cell viability counter screen (AID 743064). Note: nearly all actives have a fitted effect of over 50% in size. Note: potency is the fitted concentration of half-maximal effect. The essentials:
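Plate GH3.TRE-Luc cells; incubate 4 h at 37 °C; add compound, then T3 to 1 nM final; incubate 23.5 h; add CellTiter-Fluor; incubate 30 min at 37 °C, 5% CO2; read fluorescence.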
(Quantitative high-throughput screening tests each substance at several concentrations.)

The nature of experiment [2]: qHTS assay to identify small molecule antagonists of the thyroid receptor (TR) signaling pathway (AID 743065). Note: nearly all actives have a fitted effect of over 55% in size. Note: potency is the fitted concentration of half-maximal effect. The essentials:
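Antagonism measured as loss of luciferase signal in GH3 cells stably carrying a TRE-luciferase reporter, co-treated with compound and T3 (1 nM final) for 23.5 h at 37 C. Viability was read in the same well by CellTiter-Fluor.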

The subject of experiment [3] is thyroid hormone receptor (rat, GH3 cells). The experiment is described as follows: qHTS assay to identify small molecule agonists of the thyroid receptor (TR) signaling pathway (AID 743066; calls by dose curve; note: potency is the fitted concentration of half-maximal effect).
Experiment [4] is described as follows: qHTS assay to identify small molecule antagonists of the estrogen receptor alpha (ER-alpha) signaling pathway - cell viability counter screen (AID 743074; calls by dose curve; note: nearly all actives have a fitted effect of over 45% in size; note: potency is the fitted concentration of half-maximal effect).
The nature of experiment [5]: qHTS assay to identify small molecule antagonists of the estrogen receptor alpha (ER-alpha) signaling pathway using the BG1 cell line - cell viability counter screen (AID 743081).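 Note: compound given together with 17beta-estradiol as the ER stimulus; series mostly up to about 70 µM; nearly all actives have a fitted effect of over 45% in size.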
The next experiment concerns the target Aromatase (Homo sapiens) (UniProt P11511). Briefly: qHTS assay to identify aromatase inhibitors (AID 743083). Note: nearly all actives have a fitted effect of over 55% in size. Note: potency is the fitted concentration of half-maximal effect.
Experiment [6] can be described thus: qHTS assay to identify aromatase inhibitors - cell viability counter screen (AID 743084).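 Note: cells stimulated with testosterone during compound exposure; nearly all actives have a fitted effect of over 55% in size.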
The target of experiment [7] is Aryl hydrocarbon receptor (Homo sapiens) (UniProt P35869). Briefly: qHTS assay to identify small molecule that activate the aryl hydrocarbon receptor (AhR) signaling pathway (AID 743085).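 For activation: HG2L7.5c1 human HepG2 liver cells with stably integrated DRE-driven firefly reporter; series mostly up to about 70 µM.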 Note: nearly all actives have a fitted effect of over 15% in size. Note: potency is the fitted concentration of half-maximal effect. The essentials:
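Steps: seed HepG2-AhR-luc cells; allow 5 h at 37C; pin-transfer test compound or vehicle; incubate 24 h at 37C; add viability dye (30 min, 37C) and read fluorescence; add luciferase substrate (30 min, RT) and read luminescence.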

Experiment [8] can be described thus: qHTS assay to identify small molecule that activate the aryl hydrocarbon receptor (AhR) signaling pathway - cell viability counter screen (AID 743086).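 Note: HepG2 liver cells carrying the AhR DRE luciferase reporter; series mostly up to about 70 µM; nearly all actives have a fitted effect of over 45% in size.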 The essentials:
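Cytotoxicity counter screen: CellTiter-Fluor signal (30 min, 37 C) in 4000 HepG2 cells/well carrying the DRE-luciferase reporter, following 24 h compound exposure at 37 C.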

Experiment [9] is described as follows: qHTS assay to identify small molecule antagonists of the peroxisome proliferator-activated receptor gamma (PPARg) signaling pathway - cell viability counter screen (AID 743194). Note: nearly all actives have a fitted effect of over 55% in size. Conditions: Potency: co-treated with 50 nM rosiglitazone unless noted. Put shortly: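 Viability was measured as CellTiter-Glo luminescence in GeneBLAzer PPARg UAS-bla HEK293H cells. These cells had been exposed 17 h at 37 C to compounds together with rosiglitazone at 50 nM final, with the beta-lactamase readout taken in the same wells.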

Experiment [10] can be described thus: qHTS assay for small molecule agonists of the antioxidant response element (ARE) signaling pathway (AID 743202; active = well fitted activation curve with a large enough effect in the signal ratio in the repeat runs, not every such curve was filed as active; inconclusive = weak or mixed curves, or effect the other way; inactive = no such curve, though single readings can be large or run the other way; the % refers to the signal ratio; note: potency is the fitted concentration of half-maximal effect). The essentials:
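Beta-lactamase reporter activity, read as fluorescence intensity, reflects ARE/Nrf2 pathway induction in HepG2 cells after 16 h compound exposure at 37 C; substrate loading was 2 h at room temperature.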

A short description of experiment [11]: qHTS assay for small molecule agonists of the antioxidant response element (ARE) signaling pathway - cell viability counter screen (AID 743203; calls by dose curve; note: nearly all actives have a fitted effect of over 55% in size). Put shortly:
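ATP content via CellTiter-Glo luminescence served as the viability measure. Cells: ARE-bla HepG2, 2,000 per well. Exposure: 16 hrs, 37C/5% CO2.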

Experiment [12] can be described thus: qHTS assay for small molecule activators of the heat shock response signaling pathway - cell viability counter screen (AID 743209). Note: nearly all actives have a fitted effect of over 50% in size. The essentials:
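Compounds dissolved in DMSO were added to overnight-plated HSE-bla HeLa cells and left 5 h at 37 C. Cell viability was quantified by luminescence using CellTiter-Glo.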

Experiment [13] is described as follows: qHTS assay for small molecule activators of the heat shock response signaling pathway (AID 743210; active = well fitted activation curve with a large enough effect in the signal ratio in the repeat runs, with a control signal flat, not every such curve was filed as active; inconclusive = weak or mixed curves; the % refers to the signal ratio;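 note: HeLa cells with beta-lactamase reporter driven by heat shock elements; series mostly up to about 63 µM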). The essentials:
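Fluorescence from a cleaved B/G FRET substrate (2.5 h, room temp) reports HSE-driven beta-lactamase in HeLa cells treated 5 h at 37 C with DMSO-dissolved compounds.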

Experiment [14] in a line: qHTS assay to identify small molecule agonists of the peroxisome proliferator-activated receptor delta (PPARd) signaling pathway - cell viability counter screen (AID 743211). Note: nearly all actives have a fitted effect of over 55% in size. Put shortly: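 Viability of GeneBLAzer PPARd UAS-bla HEK293H cells was assessed after 17 h compound incubation at 37C, using CellTiter-Glo reagent added after the reporter read and luminescence recorded 30 min later.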

The target of experiment [15] is Estrogen receptor (Homo sapiens) (UniProt P03372). The experiment is described as follows: qHTS assay to identify small molecule antagonists of the estrogen receptor alpha (ER-alpha) signaling pathway (AID 743069; active = well fitted curve in the direction sought with a large enough effect in the signal ratio in the repeat runs, not every such curve was filed as active; inconclusive = weak or mixed curves, or effect the other way; inactive = no such curve, though single readings can be large or run the other way; the % refers to the signal ratio; note: potency is the fitted concentration of half-maximal effect). Put shortly: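 Fluorescence intensity from a beta-lactamase FRET substrate served as the read-out. Cells: HEK293 with stably integrated ER-alpha-UAS-bla reporter. Agonist 17beta-estradiol was co-added with compounds; incubation 18 hr at 37C, substrate 2 hr at room temperature.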
Chain of Estrogen receptor (Homo sapiens) (P03372 whole entry, looked up): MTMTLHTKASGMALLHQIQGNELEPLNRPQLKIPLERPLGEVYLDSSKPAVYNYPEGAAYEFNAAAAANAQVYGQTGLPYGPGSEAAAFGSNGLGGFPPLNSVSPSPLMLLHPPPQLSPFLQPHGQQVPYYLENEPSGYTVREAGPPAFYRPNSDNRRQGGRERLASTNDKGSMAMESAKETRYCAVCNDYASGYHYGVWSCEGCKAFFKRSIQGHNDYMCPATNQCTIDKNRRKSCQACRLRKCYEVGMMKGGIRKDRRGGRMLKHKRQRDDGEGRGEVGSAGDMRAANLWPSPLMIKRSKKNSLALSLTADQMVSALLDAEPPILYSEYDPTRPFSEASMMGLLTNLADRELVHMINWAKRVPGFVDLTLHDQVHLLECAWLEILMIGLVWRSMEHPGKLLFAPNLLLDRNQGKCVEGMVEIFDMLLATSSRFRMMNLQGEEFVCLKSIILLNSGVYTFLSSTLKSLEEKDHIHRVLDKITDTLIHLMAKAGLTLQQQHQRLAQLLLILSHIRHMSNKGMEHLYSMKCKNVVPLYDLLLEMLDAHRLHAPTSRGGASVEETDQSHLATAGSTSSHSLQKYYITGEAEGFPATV

Experiment [16] has the same target. Briefly: qHTS assay to identify small molecule agonists of the estrogen receptor alpha (ER-alpha) signaling pathway (AID 743075; calls by dose curve; note: potency is the fitted concentration of half-maximal effect).
Experiment [17] shares this target. Briefly: qHTS assay to identify small molecule agonists of the estrogen receptor alpha (ER-alpha) signaling pathway using the BG1 cell line (AID 743079). Note: nearly all actives have a fitted effect of over 20% in size. Note: potency is the fitted concentration of half-maximal effect.
Experiment [18] concerns the target Peroxisome proliferator-activated receptor gamma (Homo sapiens) (UniProt P37231). Briefly: qHTS assay to identify small molecule agonists of the peroxisome proliferator-activated receptor gamma (PPARg) signaling pathway (AID 743094; active = well fitted activation curve with a large enough effect in the signal ratio in the repeat runs, not every such curve was filed as active; inconclusive = weak or mixed curves, or effect the other way; inactive = no such curve, though single readings can be large or run the other way; the % refers to the signal ratio). Put shortly:
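Agonism was assessed in a beta-lactamase reporter system, HEK293H cells with a stably integrated UAS-bla construct under PPARg control; the 17 h treatment at 37C preceded a 1 h room-temperature FRET substrate read.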

Experiment [19] addresses Peroxisome proliferator-activated receptor delta (Homo sapiens) (UniProt Q03181). Briefly: qHTS assay to identify small molecule agonists of the peroxisome proliferator-activated receptor delta (PPARd) signaling pathway (AID 743212; calls by dose curve). The essentials:
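Steps: seed PPARd-bla HEK293H cells; incubate 5 h, 37 C, 5% CO2; add compounds in DMSO; incubate, 37 C; add LiveBLAzer B/G FRET substrate; hold 2 h at room temperature; measure fluorescence.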

Chain of Aromatase (Homo sapiens) (P11511 whole entry, looked up): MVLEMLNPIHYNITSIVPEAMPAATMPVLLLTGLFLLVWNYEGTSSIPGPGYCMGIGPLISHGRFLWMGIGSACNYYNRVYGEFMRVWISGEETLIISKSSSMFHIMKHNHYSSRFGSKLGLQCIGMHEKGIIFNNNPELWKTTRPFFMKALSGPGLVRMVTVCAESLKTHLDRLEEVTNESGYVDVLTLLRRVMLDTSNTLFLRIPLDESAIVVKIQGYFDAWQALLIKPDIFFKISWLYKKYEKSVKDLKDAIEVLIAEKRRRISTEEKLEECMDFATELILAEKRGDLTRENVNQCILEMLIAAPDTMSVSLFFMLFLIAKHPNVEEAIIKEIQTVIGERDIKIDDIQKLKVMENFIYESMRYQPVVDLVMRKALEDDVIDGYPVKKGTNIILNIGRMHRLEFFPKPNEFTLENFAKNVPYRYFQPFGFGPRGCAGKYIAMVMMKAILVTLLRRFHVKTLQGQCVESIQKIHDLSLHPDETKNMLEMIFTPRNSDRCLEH
Chain of Aryl hydrocarbon receptor (Homo sapiens) (P35869 whole entry, looked up): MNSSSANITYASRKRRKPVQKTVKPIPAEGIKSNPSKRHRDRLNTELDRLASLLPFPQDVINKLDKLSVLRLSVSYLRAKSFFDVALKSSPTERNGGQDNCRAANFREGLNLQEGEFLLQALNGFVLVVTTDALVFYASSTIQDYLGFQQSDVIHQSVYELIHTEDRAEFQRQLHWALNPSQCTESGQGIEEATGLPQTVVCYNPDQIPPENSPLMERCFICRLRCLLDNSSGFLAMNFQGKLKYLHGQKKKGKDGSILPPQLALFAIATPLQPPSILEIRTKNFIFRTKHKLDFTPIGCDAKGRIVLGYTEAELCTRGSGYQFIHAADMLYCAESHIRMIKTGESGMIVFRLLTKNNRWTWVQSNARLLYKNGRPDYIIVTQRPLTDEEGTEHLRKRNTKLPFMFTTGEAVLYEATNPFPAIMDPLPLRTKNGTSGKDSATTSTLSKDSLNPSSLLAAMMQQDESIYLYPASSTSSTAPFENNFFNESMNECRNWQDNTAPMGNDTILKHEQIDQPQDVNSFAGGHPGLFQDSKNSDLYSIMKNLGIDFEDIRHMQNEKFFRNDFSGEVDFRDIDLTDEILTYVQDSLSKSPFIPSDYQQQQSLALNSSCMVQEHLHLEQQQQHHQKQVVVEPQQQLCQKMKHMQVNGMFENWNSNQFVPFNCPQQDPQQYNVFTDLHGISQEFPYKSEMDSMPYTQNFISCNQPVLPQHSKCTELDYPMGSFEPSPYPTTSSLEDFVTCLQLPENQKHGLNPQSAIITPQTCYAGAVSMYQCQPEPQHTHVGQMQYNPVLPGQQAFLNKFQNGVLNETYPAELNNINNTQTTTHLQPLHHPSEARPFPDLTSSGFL
Chain of Peroxisome proliferator-activated receptor delta (Homo sapiens) (Q03181 whole entry, looked up): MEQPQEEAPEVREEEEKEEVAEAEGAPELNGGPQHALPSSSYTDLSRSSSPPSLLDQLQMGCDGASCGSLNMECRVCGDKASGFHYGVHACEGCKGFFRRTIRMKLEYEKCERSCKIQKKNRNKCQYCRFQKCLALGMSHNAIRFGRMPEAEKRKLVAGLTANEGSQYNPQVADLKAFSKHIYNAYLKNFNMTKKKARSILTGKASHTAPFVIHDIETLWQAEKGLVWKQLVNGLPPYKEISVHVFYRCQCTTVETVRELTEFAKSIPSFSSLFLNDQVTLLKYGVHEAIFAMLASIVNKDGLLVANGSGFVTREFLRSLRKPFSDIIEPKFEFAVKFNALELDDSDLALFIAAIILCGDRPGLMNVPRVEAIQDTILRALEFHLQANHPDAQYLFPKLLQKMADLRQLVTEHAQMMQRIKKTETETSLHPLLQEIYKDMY
Chain of Peroxisome proliferator-activated receptor gamma (Homo sapiens) (P37231 whole entry, looked up): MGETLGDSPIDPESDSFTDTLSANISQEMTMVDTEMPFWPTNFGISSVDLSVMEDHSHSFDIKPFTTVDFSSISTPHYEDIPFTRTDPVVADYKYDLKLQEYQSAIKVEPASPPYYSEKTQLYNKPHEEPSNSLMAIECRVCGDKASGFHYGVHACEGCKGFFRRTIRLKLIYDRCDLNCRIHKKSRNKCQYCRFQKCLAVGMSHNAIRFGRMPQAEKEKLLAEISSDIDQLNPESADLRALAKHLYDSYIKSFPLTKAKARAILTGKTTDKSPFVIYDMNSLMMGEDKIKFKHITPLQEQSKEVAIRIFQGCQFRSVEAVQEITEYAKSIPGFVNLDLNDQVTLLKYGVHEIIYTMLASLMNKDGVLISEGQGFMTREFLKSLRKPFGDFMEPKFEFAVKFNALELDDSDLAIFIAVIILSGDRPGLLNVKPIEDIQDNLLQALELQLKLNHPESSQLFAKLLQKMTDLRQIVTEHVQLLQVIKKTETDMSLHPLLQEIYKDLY

Turning to `CCCC[n+]1cccc(C)c1`, the Potency entry (in [1]; in experiment [2]; in [3]; in [4]; in experiment [5]; with Aromatase (Homo sapiens)) was “inactive” each time. The Potency entry in experiment [6], in experiment [7], in experiment [8], in experiment [9], in [11] and in experiment [12] was “inactive” in each case. Besides, in [14], the Potency entry was “inactive”. Further, the Potency in [10] was 60.9 µM (active) and inactive. Also, in experiment [13], the call was inactive.

Take `Nc1ccc(-c2ccc(N)c(Cl)c2)cc1Cl`: the Potency in [1] was 30.8 µM (active) and 18 µM (active) and 30.6 µM (active); in experiment [2], 27.4 µM (active) and 10.1 µM (active) and 17.2 µM (active); in [15], 27.7 µM [inhibitor] (active); in experiment [4], “inactive and 17.4 µM (active)”; in [16], 24.7 µM [inconclusive] (active) and 20.4 µM [inconclusive] (active) and 54.9 µM [inconclusive] (active); in experiment [17], 9.04 µM (active) and 6.86 µM (active). Also, the Potency in experiment [7] was 7.74 µM (active) and 6.4 µM (active) and 19.3 µM (active); in experiment [10], 1.38 µM (active) and 2.02 µM (active) and 1.72 µM (active). Also, the Potency entry in experiment [3], in experiment [5], in experiment [6], in experiment [8], in [11] and in [12] was “inactive” in each case. The Potency entry in experiment [14] was “inactive”. For the same molecule, in [18], the molecule was classed as inactive.

As for `CC[N+]1(C)CCCC1`, the Potency result (in [1]; in experiment [2]; in experiment [3]; in experiment [4]; in [5]; with Aromatase (Homo sapiens)) was “inactive” in each case. The Potency entry in experiment [6], in [7], in [8], in experiment [10], in [11] and in experiment [12] was “inactive” in each case. For the same molecule, in experiment [14], the Potency entry is “inactive”. Moreover, the call in [13] was inactive.

In the case of `O=C(O)C(Cl)Cl`, the Potency result in [1], in experiment [2], in experiment [15], in experiment [4], in experiment [16] and in experiment [17] was “inactive” in each case. In addition, the Potency entry (in experiment [5]; with Aromatase (Homo sapiens); in [6]; in [7]; in experiment [8]; in experiment [10]) was “inactive” throughout. Moreover, the Potency result in [11], in [12] and in experiment [14] was “inactive” in each case. In experiment [3], the Potency entry is “inactive and 61.1 µM (active)”. The call in experiment [18], in [13] and in experiment [19] was inactive.

As for `Cc1cc(Cl)ccc1OCC(=O)O`, the Potency result in experiment [1], in experiment [2], in experiment [3], in experiment [15], in experiment [4] and in [16] was “inactive” in each case. Moreover, the Potency result (in [17]; in [5]; with Aromatase (Homo sapiens); in experiment [6]; in [7]; in [8]) was “inactive” throughout. The Potency result in experiment [10], in [11], in [12] and in experiment [14] was “inactive” throughout. For the same molecule, the result in experiment [18] and in experiment [13] was inactive.

Regarding `Nc1ccc(-c2ccc(N)cc2)cc1`, the Potency result in [1], in experiment [2], in [3], in experiment [15], in [4] and in [16] was “inactive” throughout. Moreover, the Potency entry in experiment [17], in experiment [5], in experiment [6], in experiment [8], in experiment [10] and in experiment [11] was “inactive” throughout. The Potency entry in [12] and in experiment [14] was “inactive” in each case. For the same molecule, the Potency result with Aromatase (Homo sapiens) is “inactive and 1.92 µM (active)”; in experiment [7], 9.58 µM (active) and inactive and 61.1 µM (active). Further, the outcome in experiment [18] and in [13] was inactive.
